Test results: PubChem BioAssay AID1159580 (chemical genetic matrix, 2015)
Among all 5,500 compounds or so, about 2,000 (36%) were called active. Inconclusive results (about 18%) are left out. Cut-off read from the data, not from the text of the source: active = normalized growth mostly below about 0.91 (no sharp cut-off); inconclusive = no clear call, values can overlap the other calls; inactive = mostly above about 0.92. The list shows a part of the results.

Assay: chemical genetic growth profiling, strain panel (AID 1159580);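 note: tested at 20 µM; growth read once vehicle control cultures reached saturation at 30 °C; 1 = growth at the plate median or of vehicle wells; lower values mean less growth of the strain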
Conditions: S. cerevisiae deletion strains, growth OD
[1] = locus YAL021C, strain ccr4, stronger effect = lower value
[2] = locus YAL026C, strain drs2, stronger effect = lower value
[3] = locus YAL030W, strain snc1, stronger effect = lower value
[4] = locus YBL061C, strain skt5, stronger effect = lower value
[5] = locus YBR009C, strain hhf1, stronger effect = lower value
[6] = locus YBR023C, strain chs3, stronger effect = lower value
[7] = locus YBR171W, strain sec66, stronger effect = lower value
[8] = locus YBR231C, strain swc5, stronger effect = lower value
[9] = locus YBR279W, strain paf1, stronger effect = lower value
[10] = locus YCL011C, strain gbp2, stronger effect = lower value
[11] = locus YCL016C, strain dcc1, stronger effect = lower value
[12] = locus YCL061C, strain MRC1, stronger effect = lower value
[13] = locus YCL069W, strain vba3, stronger effect = lower value
[14] = locus YCR088W, strain abp1, stronger effect = lower value
[15] = locus YDL005C, strain med2, stronger effect = lower value
[16] = locus YDL040C, strain nat1, stronger effect = lower value
[17] = locus YDR001C, strain nth1, stronger effect = lower value
[18] = locus YDR069C, strain doa4, stronger effect = lower value
[19] = locus YDR137W, strain rgp1, stronger effect = lower value
[20] = locus YDR159W, strain sac3, stronger effect = lower value
[21] = locus YDR297W, strain sur2, stronger effect = lower value
[22] = locus YDR334W, strain swr1, stronger effect = lower value
[23] = locus YDR335W, strain msn5, stronger effect = lower value
[24] = locus YDR392W, strain spt3, stronger effect = lower value
[25] = locus YEL003W, strain gim4, stronger effect = lower value
[26] = locus YEL037C, strain rad23, stronger effect = lower value
[27] = locus YEL061C, strain CIN8 (second series), stronger effect = lower value
[28] = locus YER015W, strain faa2, stronger effect = lower value
[29] = locus YER016W, strain bim1, stronger effect = lower value
[30] = locus YER111C, strain swi4, stronger effect = lower value
[31] = locus YER155C, strain BEM2 (second series), stronger effect = lower value
[32] = locus YFR010W, strain ubp6, stronger effect = lower value
[33] = locus YGL167C, strain pmr1, stronger effect = lower value
[34] = locus YGL173C, strain kem1, stronger effect = lower value
[35] = locus YGL227W, strain vid30, stronger effect = lower value
[36] = locus YGL240W, strain doc1, stronger effect = lower value
[37] = locus YGL253W, strain hxk2, stronger effect = lower value
[38] = locus YHR013C, strain ard1, stronger effect = lower value
[39] = locus YHR027C, strain rpn1, stronger effect = lower value
[40] = locus YHR030C, strain SLT2, stronger effect = lower value
[41] = locus YHR079C, strain IRE1, stronger effect = lower value
[42] = locus YHR142W, strain chs7, stronger effect = lower value
[43] = locus YJL092W, strain hpr5, stronger effect = lower value
[44] = locus YJL095W, strain BCK1 (second series), stronger effect = lower value
[45] = locus YJL095W, strain BCK1, stronger effect = lower value
[46] = locus YJL115W, strain asf1, stronger effect = lower value
[47] = locus YJL129C, strain trk1, stronger effect = lower value
[48] = locus YJL154C, strain vps35, stronger effect = lower value
[49] = locus YJL164C, strain tpk1, stronger effect = lower value
[50] = locus YJL166W, strain qcr8, stronger effect = lower value
[51] = locus YJR066W, strain TOR1, stronger effect = lower value
[52] = locus YKL160W, strain elf1, stronger effect = lower value
[53] = locus YKR026C, strain gcn3, stronger effect = lower value
[54] = locus YKR091W, strain srl3, stronger effect = lower value
[55] = locus YLL001W, strain dnm1, stronger effect = lower value
[56] = locus YLL026W, stronger effect = lower value
[57] = locus YLL041C, strain sdh2, stronger effect = lower value
[58] = locus YLR027C, strain aat2, stronger effect = lower value
[59] = locus YLR113W, strain HOG1, stronger effect = lower value
[60] = locus YLR221C, strain rsa3, stronger effect = lower value
[61] = locus YLR258W, strain gsy2, stronger effect = lower value
[62] = locus YLR262C, strain YPT6 (second series), stronger effect = lower value
[63] = locus YLR320W, strain mms22, stronger effect = lower value
[64] = locus YLR342W, strain FKS1, stronger effect = lower value
[65] = locus YLR357W, strain rsc2, stronger effect = lower value
[66] = locus YLR370C, strain arc18, stronger effect = lower value
[67] = locus YLR384C, strain iki3, stronger effect = lower value
[68] = locus YML120C, strain ndi1, stronger effect = lower value
[69] = locus YMR058W, strain fet3, stronger effect = lower value
[70] = locus YMR125W, strain sto1, stronger effect = lower value
[71] = locus YMR129W, stronger effect = lower value
[72] = locus YMR205C, strain PFK2, stronger effect = lower value
[73] = locus YMR231W, strain pep5, stronger effect = lower value
[74] = locus YNL071W, strain lat1, stronger effect = lower value
[75] = locus YNL183C, strain NPR1, stronger effect = lower value
[76] = locus YNL209W, strain ssb2, stronger effect = lower value
[77] = locus YNL248C, strain rpa49, stronger effect = lower value
[78] = locus YNL322C, strain KRE1 (second series), stronger effect = lower value
[79] = locus YNR049C, strain mso1, stronger effect = lower value
[80] = locus YOR001W, strain rrp6, stronger effect = lower value
[81] = locus YOR070C, strain gyp1, stronger effect = lower value
[82] = locus YOR080W, strain dia2, stronger effect = lower value
[83] = locus YOR083W, strain WHI5, stronger effect = lower value
[84] = locus YOR106W, strain vam3, stronger effect = lower value
[85] = locus YOR231W, strain MKK1, stronger effect = lower value
[86] = locus YOR265W, strain rbl2, stronger effect = lower value
[87] = locus YOR270C, strain vph1, stronger effect = lower value
[88] = locus YOR290C, strain snf2, stronger effect = lower value
[89] = locus YPL051W, strain arl3, stronger effect = lower value
[90] = locus YPL078C, strain atp4, stronger effect = lower value
[91] = locus YPL106C, strain sse1, stronger effect = lower value
[92] = locus YPL240C, strain hsp82, stronger effect = lower value
[93] = locus YPL256C, strain CLN2, stronger effect = lower value

Measured: normalized growth

COc1cc2c(cc1OC)[C@@H](c1ccccc1)CN(C)CC2
inactive: locus YAL040C, strain CLN3, stronger effect = lower value 1 | locus YCL061C, strain MRC1 (second series), stronger effect = lower value 1.01 | locus YDR363W, strain ESC2, stronger effect = lower value 1.01 | locus YER002W, strain NOP16, stronger effect = lower value 1 | locus YGR078C, strain PAC10, stronger effect = lower value 1.01 | locus YJR075W, strain HOC1, stronger effect = lower value 1.01 | locus YMR263W, strain SAP30, stronger effect = lower value 1.01 | locus YMR307W, strain GAS1, stronger effect = lower value 1.01 | locus YNL128W, strain TEP1, stronger effect = lower value 1.01 | locus YNL153C, strain GIM3, stronger effect = lower value 1.04 | locus YNL175C, strain NOP13, stronger effect = lower value 1 | locus YNL197C, strain WHI3, stronger effect = lower value 1 | locus YNL224C, strain SQS1, stronger effect = lower value 1 | locus YNL322C, strain KRE1, stronger effect = lower value 1.01 | locus YOR083W, strain WHI5 (second series), stronger effect = lower value 1.02 | locus YPL055C, strain LGE1, stronger effect = lower value 0.995 | locus YPL241C, strain CIN2, stronger effect = lower value 1.01

COC1=CC(=O)C(O)=C/C1=C\C=C\c1ccccc1
active: [1] 0.0637 | [2] 0.0627 | [3] 0.0587 | [4] 0.0684 | [5] 0.0623 | [6] 0.075 | [7] 0.0792 | [8] 0.0663 | [9] 0.068 | [10] 0.0594 | [11] 0.0807 | [12] 0.0651 | [13] 0.064 | [14] 0.0619 | [15] 0.0757 | [16] 0.244 | [17] 0.0607 | [18] 0.068 | [19] 0.292 | [20] 0.166 | locus YDR195W, strain ref2 0.115 | [21] 0.0591 | [22] 0.0652 | [23] 0.0631 | [24] 0.0929 | [25] 0.0583 | [26] 0.0597 | [27] 0.064 | [28] 0.0626 | [29] 0.0792 | [30] 0.076 | [31] 0.0935 | [32] 0.0686 | [33] 0.0977 | [34] 0.0694 | [35] 0.0665 | [36] 0.0868 | [37] 0.0562 | [38] 0.205 | [39] 0.064 | [40] 0.114 | [41] 0.111 | [42] 0.0751 | [43] 0.0609 | [44] 0.0603 | [45] 0.104 | [46] 0.0766 | [47] 0.0861 | [48] 0.0623 | [49] 0.0609 | [50] 0.0637 | locus YJL187C, strain SWE1, stronger effect = lower value 0.0601 | [51] -0.00301 | [52] 0.073 | [53] 0.0653 | [54] 0.0623 | [55] 0.0646 | [56] 0.0594 | [57] 0.0594 | [58] 0.0574 | [59] 0.173 | [60] 0.0618 | [61] 0.0601 | [62] 0.0834 | [63] 0.0845 | [64] 0.0656 | [65] 0.127 | [66] 0.0611 | [67] 0.0607 | [68] 0.0568 | [69] 0.0632 | [70] 0.0692 | [71] 0.0614 | [72] 0.088 | [73] 0.068 | [74] 0.0619 | [75] -0.000893 | [76] 0.0644 | [77] 0.0693 | [78] 0.068 | [79] 0.0603 | [80] 0.069 | [81] 0.0623 | [82] 0.0977 | [83] 0.0654 | [84] 0.0683 | [85] 0.109 | [86] 0.0614 | [87] 0.0968 | [88] 0.0813 | [89] 0.0697 | [90] 0.0641 | [91] 0.102 | [92] 0.0581 | [93] 0.131

COC1=CC(=O)C(C(=O)c2ccccc2)=CC1=O
inactive: [1] 1.01 | [2] 0.992 | [3] 0.993 | [4] 1.01 | [5] 0.977 | [6] 0.988 | [7] 0.978 | [8] 0.972 | [9] 0.991 | [10] 0.971 | [11] 0.977 | [12] 0.978 | [13] 0.996 | [14] 0.987 | [15] 0.966 | [16] 0.981 | [17] 0.964 | [18] 0.965 | [19] 0.938 | [20] 0.949 | locus YDR195W, strain ref2 0.964 | [21] 0.967 | [22] 0.96 | [23] 0.97 | [24] 0.98 | [25] 0.976 | [26] 0.986 | [27] 0.98 | [28] 0.98 | [29] 0.974 | [30] 0.973 | [31] 0.975 | [32] 0.993 | [33] 0.975 | [34] 1 | [35] 0.986 | [36] 0.955 | [37] 0.987 | [38] 0.967 | [39] 0.966 | [40] 1.02 | [41] 1.02 | [42] 0.996 | [43] 0.968 | [44] 0.971 | [45] 1.02 | [46] 0.956 | [47] 0.941 | [48] 0.974 | [49] 0.988 | [50] 1.01 | [51] 0.94 | [52] 0.991 | [53] 0.993 | [54] 0.97 | [55] 0.972 | [56] 1 | [57] 0.98 | [58] 0.976 | [59] 1.02 | [60] 0.988 | [61] 0.997 | [62] 0.975 | [63] 0.981 | [64] 0.983 | [65] 0.946 | [66] 0.959 | [67] 0.979 | [68] 1 | [69] 0.966 | [70] 0.987 | [71] 1 | [72] 1 | [73] 0.991 | [74] 0.985 | [75] 0.969 | [76] 0.977 | [77] 0.992 | [78] 0.965 | [79] 0.964 | [80] 0.975 | [81] 0.977 | [82] 1 | [83] 0.991 | [84] 0.992 | [85] 1.04 | [86] 0.986 | [87] 1.01 | [88] 0.965 | [89] 0.984 | [90] 0.975 | [91] 0.927 | [92] 0.977 | [93] 1.04
